# Results as given in the supplement of paper PMC4166925.
# ± gives the standard deviation of the averaged measurements. Over roughly 33,000 sequences, “E-score (dimensionless, -0.5 to 0.5)” has its median near -0.049; the highest 2% begin near 0.37. For the sample, the highest values were picked, then their nearest neighbours and some sequences at random.
# Test system: T1, PmTbr T-box DNA-binding domain (GST fusion)
# T1 sequence: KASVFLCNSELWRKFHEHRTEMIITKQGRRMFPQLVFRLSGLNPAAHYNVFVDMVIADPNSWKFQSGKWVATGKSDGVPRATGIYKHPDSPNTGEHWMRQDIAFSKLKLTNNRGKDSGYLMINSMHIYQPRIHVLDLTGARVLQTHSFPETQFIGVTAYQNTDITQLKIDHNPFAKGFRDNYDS
# Experiment: PBM E-score of 8-mer (E-score (dimensionless, -0.5 to 0.5)); Tbr is Tbrain of the sea star Patiria miniata (Pm) or the sea urchin Strongylocentrotus purpuratus (Sp); higher = stronger binding preference
# Details: the construct has about 5 more residues each side
# Summary of the method: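 GST-fused Tbr T-box DNA-binding domains (the whole T-box plus about five flanking residues) were expressed in BL21 E. coli at 20 °C and purified by glutathione affinity chromatography. Universal Agilent oligonucleotide arrays were made double-stranded by primer extension, incubated with 200 nM protein in PBS (pH 7.5), then scanned and quantified. Every ungapped 8-mer was scored from probe intensities. The Universal PBM Analysis Suite gave each word an enrichment E-score, averaged over duplicate arrays.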
row,Sequence,PBM E-score of 8-mer
1,AATGTGTG,0.408 ± 0.014
2,ACACCACC,0.405 ± 0.0043
3,TGTGTGAA,0.4728 ± 0.0017
4,ATCACAGA,0.129 ± 0.011
5,ATGCGATA,0.0765 ± 0.014
6,ACGGTGAC,0.285 ± 0.0079
7,AATGTTAT,-0.00229 ± 0.038
8,CCTAGTTC,-0.072 ± 0.0041
9,CAGCGATA,0.0152 ± 0.0054
10,CTAGCAAG,0.0488 ± 0.014
11,CTGCCAAC,0.0539 ± 0.0096
12,CAAGTGGC,0.268 ± 0.028
13,TCTATCCA,-0.354 ± 0.0079
14,GAAGTTAA,0.0494 ± 0.064
15,CACCTCAC,0.4504 ± 0.0025
16,CACACCCA,0.423 ± 0.012
17,GTGCTAAA,0.435 ± 0.007
18,ACTACGTA,-0.156 ± 0.012
19,AGGTTTGG,-0.19 ± 0.043
20,AGTAGAGC,0.00365 ± 0.047
21,ATTATCAG,-0.0355 ± 0.028
22,AACCTAGC,0.088 ± 0.041
23,GCCATTAC,-0.169 ± 0.06
24,CTCACATC,0.3693 ± 0.0021

row,Sequence,PBM E-score of 8-mer
1,AATGCGAT,0.024 ± 0.0098
2,AAAGGTCC,0.011 ± 0.046
3,GATGCACC,-0.0938 ± 0.034
4,CTGACAGC,0.289 ± 0.011
5,GGGTGACC,-0.0479 ± 0.082
6,CGAGCAAA,-0.0522 ± 0.042
7,AGATGCTG,-0.149 ± 0.035
8,ACAGCTAC,0.115 ± 0.032
9,AGACTAGG,-0.0553 ± 0.059
10,GTATGCCA,-0.0108 ± 0.032
11,AGACCTCA,0.0571 ± 0.053
12,CCCTTAAG,-0.00471 ± 0.02
13,CAGATGAC,-0.0423 ± 0.069
14,ATCACGAG,0.167 ± 0.054
15,TACCTCGA,-0.0364 ± 0.012
16,ACAGTTAG,0.0702 ± 0.027
17,AGGATCAT,-0.151 ± 0.0099
18,TCCTATAA,-0.189 ± 0.068
19,AGACGTAA,-0.2 ± 0.092
20,CACACCCC,0.416 ± 0.013
21,CACTATAC,0.132 ± 0.073
22,GTTAAACA,0.00153 ± 0.043
23,ACGGTGTC,0.26 ± 0.076
24,CACCTGCG,0.429 ± 0.019

row,Sequence,PBM E-score of 8-mer
1,ACTTCTCC,-0.0311 ± 0.0014
2,AAGTGTTA,0.467 ± 0.0064
3,ACAACACC,0.435 ± 0.023
4,ACATATCC,-0.0724 ± 0.065
5,AAGTGCGT,0.149 ± 0.039
6,AACCTCCC,-0.0756 ± 0.12
7,ATTCCCAG,-0.25 ± 0.009
8,ACGTGTAA,0.31 ± 0.0077
9,ACGAGGTG,0.4446 ± 0.0042
10,CCGCAGGC,0.000335 ± 0.0022
11,ACCAGGTA,-0.0585 ± 0.034
12,AATTGGAA,-0.0872 ± 0.056
13,CGCTCATA,-0.08565 ± 0.00083
14,GTTGCTCA,0.0245 ± 0.051
15,AGTCATAT,-0.234 ± 0.069
16,AGTGGAAT,-0.0212 ± 0.05
17,AAGCGTGG,0.0213 ± 0.089
18,ACGGTGCA,0.0807 ± 0.013
19,GCTCCACA,-0.0189 ± 0.02
20,CACCTAAA,0.368 ± 0.0085
21,CACCACCA,0.201 ± 0.034
22,GCTGTTGA,0.0473 ± 0.023
23,AGTCACCC,-0.0493 ± 0.13
24,GTGTTGAA,0.4 ± 0.013

row,Sequence,PBM E-score of 8-mer
1,CGTGTCGA,0.288 ± 0.052
2,CTGTTGGA,0.0599 ± 0.038
3,AGTGCTTC,-0.15 ± 0.097
4,CAACGTCA,0.0459 ± 0.035
5,TAGGCCAA,-0.298 ± 0.065
6,CAGCGTGA,0.266 ± 0.0088
7,TAGTGGGA,-0.0944 ± 0.019
8,GGGGCTGA,-0.1789 ± 0.00037
9,AACACGGC,0.162 ± 0.017
10,ATACCTGG,0.139 ± 0.025
11,GAAGCTCC,-0.342 ± 0.041
12,CTGACCAC,0.0865 ± 0.013
13,CACAGGTG,0.461 ± 0.0062
14,CTCTCTGA,-0.253 ± 0.021
15,CCACACAA,0.0617 ± 0.024
16,ATGTCATC,-0.0845 ± 0.035
17,AGCGCGTG,0.27 ± 0.025
18,GACACTTA,0.3962 ± 0.0036
19,GTGTGCTA,0.3066 ± 0.0011
20,CAGGCTTA,-0.197 ± 0.047
21,CCTCGCAA,0.118 ± 0.0037
22,CCTAACAG,0.128 ± 0.033
23,GGCTAGAC,-0.231 ± 0.029
24,AACTGAGT,-0.0725 ± 0.037

row,Sequence,PBM E-score of 8-mer
1,AGAGTACC,-0.132 ± 0.064
2,AAGTGATG,0.28 ± 0.0076
3,GACACGTC,0.373 ± 0.021
4,GGCGCTAA,0.426 ± 0.0098
5,AGATGCCA,-0.00611 ± 0.051
6,AAGCGCGA,0.375 ± 0.017
7,ACCAGGTC,-0.101 ± 0.039
8,GATATCTA,-0.117 ± 0.025
9,ACCTTTAT,0.0337 ± 0.024
10,ACACCCCT,0.4 ± 0.027
11,CACACGTC,0.4359 ± 0.0027
12,CGTAAACG,0.0455 ± 0.046
13,TCAAATCA,-0.159 ± 0.042
14,ATTCACAA,0.247 ± 0.024
15,CACCTCCA,0.423 ± 0.0067
16,ACTCGCAT,-0.0149 ± 0.006
17,ACGTGTTG,0.3744 ± 0.0004
18,GAGGAGAA,-0.158 ± 0.088
19,ATCGCGAG,0.249 ± 0.0038
20,AAGTGTGT,0.34 ± 0.03
21,CAGTGACG,0.134 ± 0.011
22,TAGTGTAA,0.185 ± 0.072
23,ATCAGGTA,-0.0936 ± 0.033
